# Experimental data: PubChem BioAssay AID1159580 (chemical genetic matrix, 2015)
# The whole screen tested about 5,500 compounds, of which about 2,000 (36%) were called active. Inconclusive results (about 18%) are left out. Some of the results follow. Values without a mark were called inactive. No stated cut-off is given here; in the data, active means normalized growth mostly below about 0.91 (no sharp cut-off); inconclusive means no clear call, values can overlap the other calls; inactive means mostly above about 0.92.
# Assay: chemical genetic growth profiling, strain panel (AID 1159580);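 further: tested at 20 µM; growth read once vehicle control cultures reached saturation at 30 °C; 1 = growth at the plate median or of vehicle wells; lower values mean less growth of the strain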
# Conditions: growth OD
# [1] = S. cerevisiae deletion strains, locus YAL013W, strain DEP1, active compounds read low
# [2] = S. cerevisiae deletion strains, locus YBR229C, strain ROT2, active compounds read low
# [3] = S. cerevisiae deletion strains, locus YCL061C, strain MRC1, active compounds read low
# [4] = S. cerevisiae deletion strains, locus YDL101C, strain DUN1, active compounds read low
# [5] = S. cerevisiae deletion strains, locus YDL134C, strain PPH21, active compounds read low
# [6] = S. cerevisiae deletion strains, locus YDR150W, strain NUM1, active compounds read low
# [7] = S. cerevisiae deletion strains, locus YEL061C, strain CIN8, active compounds read low
# [8] = S. cerevisiae deletion strains, locus YGR078C, strain PAC10, active compounds read low
# [9] = S. cerevisiae deletion strains, locus YHR030C, strain SLT2, active compounds read low
# [10] = S. cerevisiae deletion strains, locus YHR087W, strain rtc3, active compounds read low
# [11] = S. cerevisiae deletion strains, locus YJR043C, strain POL32, active compounds read low
# [12] = S. cerevisiae deletion strains, locus YJR075W, strain HOC1, active compounds read low
# [13] = S. cerevisiae deletion strains, locus YLR039C, strain RIC1, active compounds read low
# [14] = S. cerevisiae deletion strains, locus YLR058C, strain SHM2 (second series), active compounds read low
# [15] = S. cerevisiae deletion strains, locus YLR085C, strain ARP6, active compounds read low
# [16] = S. cerevisiae deletion strains, locus YLR262C, strain YPT6, active compounds read low
# [17] = S. cerevisiae deletion strains, locus YML094W, strain GIM5, active compounds read low
# [18] = S. cerevisiae deletion strains, locus YMR219W, strain ESC1, active compounds read low
# [19] = S. cerevisiae deletion strains, locus YMR263W, strain SAP30, active compounds read low
# [20] = S. cerevisiae deletion strains, locus YNL153C, strain GIM3, active compounds read low
# [21] = S. cerevisiae deletion strains, locus YNL298W, strain CLA4 (second series), active compounds read low
# [22] = S. cerevisiae deletion strains, locus YNL322C, strain KRE1, active compounds read low
# [23] = S. cerevisiae deletion strains, locus YNR030W, strain Alg12, active compounds read low
# [24] = S. cerevisiae deletion strains, locus YOL006C, strain TOP1, active compounds read low
# [25] = S. cerevisiae deletion strains, locus YPL055C, strain LGE1, active compounds read low
# [26] = S. cerevisiae deletion strains, locus YPL241C, strain CIN2, active compounds read low
# [27] = S. cerevisiae deletion strains, locus YPR135W, strain CTF4, active compounds read low
# [28] = S. cerevisiae strains, strain wild type, active compounds read low
# [29] = S. cerevisiae deletion strains, locus YKL190W, strain CNB1, active compounds read low
smiles,measurement,setting,value
Cn1c(SCC(=O)N2CCOCC2)nnc1-c1ccc2ncccc2c1,normalized growth,[1],0.996
same,normalized growth,[2],1.01
same,normalized growth,[3],1.02
same,normalized growth,[4],1.03
same,normalized growth,[5],0.963
same,normalized growth,[6],0.929
same,normalized growth,[7],1.03
same,normalized growth,[8],1.02
same,normalized growth,[9],1.08
same,normalized growth,[10],1.01
same,normalized growth,[11],1.01
same,normalized growth,[12],1.03
same,normalized growth,[13],0.971
same,normalized growth,[14],0.995
same,normalized growth,[15],1.1
same,normalized growth,[16],0.942
same,normalized growth,[17],1.06
same,normalized growth,[18],1
same,normalized growth,[19],1
same,normalized growth,[20],1
same,normalized growth,[21],1.03
same,normalized growth,[22],0.992
same,normalized growth,[23],1.03
same,normalized growth,[24],1.03
same,normalized growth,[25],1.04
same,normalized growth,[26],1.05
same,normalized growth,[27],1.03
same,normalized growth,[28],0.984
Cn1c(SCc2ccccc2)nnc1-c1ccc2ncccc2c1,normalized growth,[1],1
same,normalized growth,[2],0.997
same,normalized growth,[3],1.01
same,normalized growth,[4],0.986
same,normalized growth,[5],1.01
same,normalized growth,[6],0.902
same,normalized growth,[7],0.987
same,normalized growth,[8],1
same,normalized growth,[9],1.18
same,normalized growth,[10],0.999
same,normalized growth,[11],0.997
same,normalized growth,[12],0.991
same,normalized growth,[29],0.994
same,normalized growth,[13],1.1
same,normalized growth,[14],0.997
same,normalized growth,[15],1.05
same,normalized growth,[16],1.1
same,normalized growth,[17],1.01
same,normalized growth,[18],0.999
same,normalized growth,[19],0.989
same,normalized growth,"S. cerevisiae deletion strains, locus YMR307W, strain GAS1, active compounds read low",1.41 [resistant] (active)
same,normalized growth,[20],0.997
same,normalized growth,[21],1.07
same,normalized growth,[22],0.992
same,normalized growth,[23],1.02
same,normalized growth,[24],1.01
same,normalized growth,[25],0.99
same,normalized growth,[26],1.02
same,normalized growth,[27],1.08
CCOC(=O)c1cnc2n(c1=O)CCS2,normalized growth,[1],1.02
same,normalized growth,[2],0.997
same,normalized growth,[4],1.05
same,normalized growth,[6],0.965
same,normalized growth,[7],1.04
same,normalized growth,[8],1.04
same,normalized growth,[9],1.1
same,normalized growth,[10],1.02
same,normalized growth,[11],0.999
same,normalized growth,[12],1.01
same,normalized growth,[29],0.996
same,normalized growth,[13],0.99
same,normalized growth,[14],0.995
same,normalized growth,[15],1.06
same,normalized growth,[16],0.996
same,normalized growth,[17],1.13 [resistant] (active)
same,normalized growth,[18],0.999
same,normalized growth,[19],1
same,normalized growth,"S. cerevisiae deletion strains, locus YNL128W, strain TEP1, active compounds read low",0.997
same,normalized growth,[20],1.02
same,normalized growth,[21],1.03
same,normalized growth,[22],1.01
same,normalized growth,[23],1.08
same,normalized growth,[24],1.07
same,normalized growth,[25],0.987
same,normalized growth,[26],1.01
same,normalized growth,[27],1.12
same,normalized growth,[28],0.975
O=C(NNc1cc(C(F)(F)F)cc(C(F)(F)F)c1)c1cnc2n(c1=O)CCS2,normalized growth,"S. cerevisiae deletion strains, locus YAR019C, strain CDC15, active compounds read low",0.985
same,normalized growth,"S. cerevisiae deletion strains, locus YBL105C, strain PKC1, active compounds read low",0.987
same,normalized growth,"S. cerevisiae deletion strains, locus YBR135W, strain CKS1, active compounds read low",0.99
same,normalized growth,"S. cerevisiae deletion strains, locus YBR136W, strain MEC1, active compounds read low",0.983
same,normalized growth,"S. cerevisiae deletion strains, locus YBR160W, strain CDC28, active compounds read low",0.99
same,normalized growth,"S. cerevisiae deletion strains, locus YDL017W, strain CDC7, active compounds read low",0.986
same,normalized growth,"S. cerevisiae deletion strains, locus YDL028C, strain MPS1, active compounds read low",0.991
same,normalized growth,[4],0.983
same,normalized growth,"S. cerevisiae deletion strains, locus YDL108W, strain KIN28, active compounds read low",1
same,normalized growth,"S. cerevisiae deletion strains, locus YDL132W, strain cdc53, active compounds read low",0.998
same,normalized growth,"S. cerevisiae deletion strains, locus YDL214C, strain PRR2, active compounds read low",0.992
same,normalized growth,"S. cerevisiae deletion strains, locus YDR052C, strain DBF4, active compounds read low",0.991
same,normalized growth,"S. cerevisiae deletion strains, locus YDR054C, strain cdc34, active compounds read low",0.993
same,normalized growth,"S. cerevisiae deletion strains, locus YDR226W, strain ADK1, active compounds read low",0.987
same,normalized growth,"S. cerevisiae deletion strains, locus YDR477W, strain SNF1, active compounds read low",0.994
same,normalized growth,"S. cerevisiae deletion strains, locus YER123W, strain YCK3, active compounds read low",0.936
same,normalized growth,"S. cerevisiae deletion strains, locus YER133W, strain GLC7, active compounds read low",0.977
same,normalized growth,"S. cerevisiae deletion strains, locus YFL009W, strain cdc4, active compounds read low",0.987
same,normalized growth,"S. cerevisiae deletion strains, locus YFL029C, strain CAK1, active compounds read low",1
same,normalized growth,"S. cerevisiae deletion strains, locus YFR003C, strain YPI1, active compounds read low",0.999
same,normalized growth,"S. cerevisiae deletion strains, locus YFR019W, strain FAB1, active compounds read low",0.982
same,normalized growth,"S. cerevisiae deletion strains, locus YFR028C, strain CDC14, active compounds read low",0.983
same,normalized growth,"S. cerevisiae deletion strains, locus YGR040W, strain KSS1, active compounds read low",1
same,normalized growth,"S. cerevisiae deletion strains, locus YGR052W, strain FMP48, active compounds read low",1.03
same,normalized growth,"S. cerevisiae deletion strains, locus YGR092W, strain DBF2, active compounds read low",0.961
same,normalized growth,[9],0.939
same,normalized growth,"S. cerevisiae deletion strains, locus YHR079C, strain IRE1, active compounds read low",0.972
same,normalized growth,"S. cerevisiae deletion strains, locus YHR082C, strain KSP1, active compounds read low",1.01
same,normalized growth,"S. cerevisiae deletion strains, locus YHR205W, strain SCH9, active compounds read low",0.938
same,normalized growth,"S. cerevisiae deletion strains, locus YIL147C, strain SLN1, active compounds read low",0.988
same,normalized growth,"S. cerevisiae deletion strains, locus YJL095W, strain BCK1, active compounds read low",0.98
same,normalized growth,"S. cerevisiae deletion strains, locus YJL128C, strain PBS2, active compounds read low",1.02
same,normalized growth,"S. cerevisiae deletion strains, locus YJL157C, strain FAR1, active compounds read low",0.996
same,normalized growth,"S. cerevisiae deletion strains, locus YJR016C, strain ILV3, active compounds read low",0.99
same,normalized growth,"S. cerevisiae deletion strains, locus YJR066W, strain TOR1 (second series), active compounds read low",0.995
same,normalized growth,"S. cerevisiae deletion strains, locus YJR066W, strain TOR1, active compounds read low",0.974
same,normalized growth,"S. cerevisiae deletion strains, locus YKL048C, strain ELM1, active compounds read low",0.971
same,normalized growth,"S. cerevisiae deletion strains, locus YKL067W, strain YNK1, active compounds read low",0.995
same,normalized growth,"S. cerevisiae deletion strains, locus YKL101W, strain HSL1, active compounds read low",1.01
same,normalized growth,"S. cerevisiae deletion strains, locus YKL193C, strain SDS22, active compounds read low",0.986
same,normalized growth,"S. cerevisiae deletion strains, locus YKL203C, strain TOR2, active compounds read low",1.03
same,normalized growth,"S. cerevisiae deletion strains, locus YLR113W, strain HOG1, active compounds read low",0.883
same,normalized growth,"S. cerevisiae deletion strains, locus YLR133W, strain CKI1, active compounds read low",1.01
same,normalized growth,"S. cerevisiae deletion strains, locus YLR403W, strain SFP1, active compounds read low",0.99
same,normalized growth,"S. cerevisiae deletion strains, locus YML070W, strain DAK1, active compounds read low",0.973
same,normalized growth,"S. cerevisiae deletion strains, locus YMR001C, strain CDC5, active compounds read low",0.995
same,normalized growth,"S. cerevisiae deletion strains, locus YMR205C, strain PFK2 (second series), active compounds read low",1.01
same,normalized growth,"S. cerevisiae deletion strains, locus YMR277W, strain FCP1, active compounds read low",0.992
same,normalized growth,"S. cerevisiae deletion strains, locus YNL006W, strain LST8, active compounds read low",1
same,normalized growth,"S. cerevisiae deletion strains, locus YNL020C, strain ARK1, active compounds read low",1
same,normalized growth,"S. cerevisiae deletion strains, locus YNL161W, strain CBK1, active compounds read low",0.98
same,normalized growth,"S. cerevisiae deletion strains, locus YNL183C, strain NPR1, active compounds read low",0.962
same,normalized growth,"S. cerevisiae deletion strains, locus YNL207W, strain RIO2, active compounds read low",0.996
same,normalized growth,"S. cerevisiae deletion strains, locus YNL222W, strain SSU72, active compounds read low",0.988
same,normalized growth,"S. cerevisiae deletion strains, locus YNL307C, strain MCK1 (second series), active compounds read low",0.935
same,normalized growth,"S. cerevisiae deletion strains, locus YOL078W, strain AVO1, active compounds read low",0.992
same,normalized growth,"S. cerevisiae deletion strains, locus YOL136C, strain PFK27, active compounds read low",0.971
same,normalized growth,"S. cerevisiae deletion strains, locus YOR061W, strain CKA2, active compounds read low",1.02
same,normalized growth,"S. cerevisiae deletion strains, locus YOR119C, strain RIO1, active compounds read low",0.983
same,normalized growth,"S. cerevisiae deletion strains, locus YOR231W, strain MKK1, active compounds read low",0.979
same,normalized growth,"S. cerevisiae deletion strains, locus YOR329C, strain SCD5, active compounds read low",0.983
same,normalized growth,"S. cerevisiae deletion strains, locus YPL031C, strain PHO85, active compounds read low",0.983
same,normalized growth,"S. cerevisiae deletion strains, locus YPL153C, strain RAD53, active compounds read low",0.986
same,normalized growth,"S. cerevisiae deletion strains, locus YPL204W, strain HRR25, active compounds read low",0.982
same,normalized growth,"S. cerevisiae deletion strains, locus YPL209C, strain IPL1, active compounds read low",0.984
same,normalized growth,"S. cerevisiae deletion strains, locus YPL256C, strain CLN2, active compounds read low",0.936
same,normalized growth,"S. cerevisiae deletion strains, locus YPR025C, strain CCL1, active compounds read low",0.972
same,normalized growth,"S. cerevisiae deletion strains, locus YPR106W, strain ISR1, active compounds read low",0.995
same,normalized growth,"S. cerevisiae deletion strains, locus YPR111W, strain DBF20, active compounds read low",0.997
same,normalized growth,"S. cerevisiae deletion strains, strain NNK1, active compounds read low",0.988
same,normalized growth,"S. cerevisiae deletion strains, strain TSCII, active compounds read low",0.987
